# From the supplement of paper PMC13380429
# Values without a mark were called inactive.
# System: Vero E6 infected with SARS-CoV-2
# Assay: inhibition of SARS-CoV-2 cytopathic effect; higher = more antiviral protection, active = above 15
# Conditions: 100 nM; 48 h
row,Structure (SMILES),inhibition of SARS-CoV-2 cytopathic effect [%]
1,CC(C)(C)C[C@@H]1N[C@@H](C(=O)N[C@H]2CC[C@H](O)CC2)[C@H](c2cccc(Cl)c2F)[C@]12C(=O)Nc1cc(Cl)ccc12,-7.89
2,NCCCC[C@H](NC(=O)[C@@H](Cc1cc(Br)c(O)c(Br)c1)NC(=O)N1CCC(N2Cc3ccccc3NC2=O)CC1)C(=O)N1CCN(c2ccncc2)CC1,2.08
3,CC(C)NC(=O)c1ccc(C#Cc2ccncc2)cn1,2.79
4,O=C(Nc1ccc(N2CCC(C(=O)N3CCOCC3)CC2)cc1)c1cnc(Oc2ccccc2)nc1,2.38
5,O=C(NN1C(=O)[C@@H]2[C@@H]3C=C[C@@H]([C@H]4C[C@@H]34)[C@@H]2C1=O)c1ccc(C(F)(F)F)cc1 [tecovirimat],2.71
6,O=c1ccc2ccc(OCCCCN3CCN(c4cccc5sccc45)CC3)cc2[nH]1 [brexpiprazole],2.49
7,Cc1ccc(-n2nc(C(C)(C)C)cc2NC(=O)Nc2ccc(OCCN3CCOCC3)c3ccccc23)cc1 [doramapimod],-0.73
8,NCCNCCNCCN [trientine],1.04
9,CCC1(C)CC(=O)NC1=O (stereo unspecified) [ethosuximide],1.18
10,O=C(O)CCCCC(CCSCc1ccccc1)SCc1ccccc1 (stereo unspecified),3.04
11,NC1CCN(c2cccc(Cl)n2)CC1,-4.6
12,COc1cc(C)[nH]c(=O)c1CNC(=O)c1c(C)n([C@H](C)C2CCOCC2)c2ccccc12,0.4
13,COc1cccc(Nc2c(C(N)=O)cnc3c(C)cc(S(=O)(=O)c4cccc(C(=O)N(C)C)c4)cc23)c1,0.15
14,O=C(O)CNC(=O)c1c(O)c2ccccc2n(Cc2ccccc2)c1=O,0.41
15,C/C=C(/C(=C/C)c1ccc(O)cc1)c1ccc(O)cc1 [dienestrol],-0.85
16,COC(=O)C1=C(C)NC(C)=C(C(=O)OC)C1c1ccccc1[N+](=O)[O-] [nifedipine],-0.27
17,N=C(N)c1ccc(-c2ccc(-c3ccc(C(=N)N)cc3)o2)cc1 [furamidine],-3.62
18,Cc1cccc(C(=O)NCN2CCN(c3ccccc3C#N)CC2)c1,-0.16
19,CCCCCCN(CCCCCC)C(=O)Cc1c(-c2ccc(F)cc2)[nH]c2ccccc12,3.88
20,N[C@H]1C(O)O[C@H](CO)[C@@H](O)[C@@H]1O (mixture of isomers) [glucosamine],2.73
21,CC(C)Nc1nc2cc(Cl)c(Cl)cc2n1[C@H]1O[C@@H](CO)[C@H](O)[C@@H]1O [maribavir],0.22
22,CC[C@H]1[C@@H](O)[C@@H]2[C@H](CC[C@]3(C)[C@@H]([C@H](C)CCOS(=O)(=O)O)CC[C@@H]23)[C@@]2(C)CC[C@@H](O)C[C@@H]12,-0.03
23,CCCCCCCCCCCC(=O)N(CCO)CCO [lauric-diethanolamide],-1.44
24,CC(Oc1ccc(O)cc1)(P(=O)(O)O)P(=O)(O)O,3.91
25,NC(=O)C1=CN([C@@H]2O[C@H](COP(=O)(O)OP(=O)(O)OC[C@H]3O[C@@H](n4cnc5c(N)ncnc54)[C@H](O)[C@@H]3O)[C@@H](O)[C@H]2O)C=CC1 [coenzyme-I],1.16
26,NC(=O)c1[nH]cnc1O,0.2
